S1P3 antag = S1P3 receptor antagonists, primary screen, cell-based. inhibition, % at 4.98 µM. hit rate 0.27% among 170,000. AID 485, 2006. CHO S1P3 NFAT-BLA reporter, FRET fluorescence, antagonist mode;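 active = inhibition above the plate cutoff, the mean inhibition of test wells on that plate plus 3 SD, cut at about 28% in these data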;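 also: cells challenged with S1P at its EC80 of 0.8 µM; blue over green emission ratio from cleaved BLA substrate after 4 h stimulation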
Target sequence (Q99500 whole entry, looked up): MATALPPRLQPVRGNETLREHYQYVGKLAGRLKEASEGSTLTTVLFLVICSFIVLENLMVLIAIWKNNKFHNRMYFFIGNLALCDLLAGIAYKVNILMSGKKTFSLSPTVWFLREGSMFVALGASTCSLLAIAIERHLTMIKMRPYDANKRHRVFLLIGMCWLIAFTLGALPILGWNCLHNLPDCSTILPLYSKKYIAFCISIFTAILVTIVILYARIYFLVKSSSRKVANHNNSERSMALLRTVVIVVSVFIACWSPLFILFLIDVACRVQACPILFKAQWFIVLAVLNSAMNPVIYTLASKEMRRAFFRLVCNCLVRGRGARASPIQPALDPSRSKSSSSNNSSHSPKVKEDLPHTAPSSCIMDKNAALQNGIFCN
S1P4 antag = S1P4 receptor antagonists, primary screen, cell-based; AID 1510, 2009; inhibition, % at 4.98 µM; S1P4-expressing cells, antagonist mode, reporter read-out; Sphingosine 1-phosphate receptor 4 (Homo sapiens), O95977; hit rate 0.26% among 220,000; in the data active = inhibition above about 29%
S1P4 agonist = S1P4 receptor agonists, primary screen, cell-based. Sphingosine 1-phosphate receptor 4 (Homo sapiens), O95977. S1P4-expressing cell line, agonist reporter assay. activation, % at 4.98 µM. hit rate 0.35% among 220,000. AID 1509, 2009; in the data active = activation above about 11%
EP2 mod = EP2 receptor modulators, cAMP readout, primary screen, cell-based, HTRF cAMP, PGE2 stimulation; EP2-expressing cells, cAMP HTRF FRET, PGE2 co-stimulation; induction, % at 25 µM; hit rate 0.83% among 260,000; Prostaglandin E2 receptor EP2 subtype (Homo sapiens), P43116;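 active = compounds whose cAMP rise, as percent of the full-agonist control response, exceeds 60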;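 also: rat C6 glioma line stably carrying human EP2 under a CMV promoter; the protocol text gives 20 µM as final concentration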
Insulin prom inh = inhibitors of insulin promoter-driven GFP, primary screen, imaging, TRM-6 cells (human fetal islet line), eGFP reporter, cell count. inhibition, % at 2 µM. AID 1273, 2008. hit rate 0.9% among 130,000. reporter expression induced with tamoxifen;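 active = inhibition above the mean plus 3 SD, with well images judged a real hit on visual review, cut at about 60% in these data, passing the limit was not always enough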
EP2 antag = human EP2 receptor antagonists, primary screen, TR-FRET cAMP, C6 glioma cells. Prostaglandin E2 receptor EP2 subtype (Homo sapiens), P43116. C6 glioma cells expressing human EP2; cells stimulated with saturating PGE2. inhibition, % at 25 µM. hit rate 0.52% among 260,000. AID 1422, 2008;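 active = percent inhibition above 40 after rounding to a whole number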;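 also: rat C6 glioma host cells with rolipram phosphodiesterase inhibitor present; the protocol text gives 20 µM as final concentration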
A number is an active result. Rows were chosen to be rich in hits. Some 2.4% of all compounds tested hit in one or more screens of this group.

For C[C@H]1CCCC2(CC[N+](C)(CCC[N+](C)(C)C)CC2)C1 (stereo partly specified) the results were EP2 mod inactive and EP2 antag 48.1.
`CCCCOc1ccc2c(C)cc(=O)oc2c1OCCCC` gave S1P4 antag inactive, S1P4 agonist inactive, EP2 mod 62, Insulin prom inh inactive and EP2 antag inactive.
`COc1ccc(C(=O)Nc2nc(C)c(C)s2)cc1` gave EP2 mod inactive and EP2 antag inactive.
`Cc1cc(/C=N/n2cnnc2)c(C)n1-c1ccc(OCc2ccc(Cl)cc2Cl)cc1` gave S1P4 antag inactive, S1P4 agonist inactive, EP2 mod inactive, Insulin prom inh inactive and EP2 antag inactive.
Screening Cc1cc(C)c2c(=O)n(CC(=O)NC3CCCC3)sc2n1 returned S1P3 antag inactive, S1P4 antag inactive, S1P4 agonist inactive, EP2 mod inactive and EP2 antag 118.
CCn1ncc(Br)c1C(=O)Nc1ccccc1OC was read as S1P3 antag inactive, S1P4 antag inactive, S1P4 agonist inactive, EP2 mod 63, Insulin prom inh inactive and EP2 antag inactive.
`COCCCn1c(SCC(=O)Nc2c(C)cccc2C)nc2ccccc2c1=O` gave EP2 mod inactive and EP2 antag inactive.
Cc1ccc2nc(NC(=O)CN(C)S(=O)(=O)c3ccc(Br)s3)sc2c1 was read as S1P4 antag inactive, S1P4 agonist inactive, EP2 mod inactive, Insulin prom inh 66 and EP2 antag inactive.
For CCOC(=O)c1cnn(-c2nc(-c3ccccc3)cs2)c1C(F)(F)F the results were S1P4 antag inactive, S1P4 agonist inactive, EP2 mod inactive, Insulin prom inh inactive and EP2 antag inactive.
Cc1ccc(S(=O)(=O)Nc2ccccc2C(=O)c2ccc(C)c(C)c2)cc1 was read as EP2 mod inactive and EP2 antag 45.
`CC(=O)c1ccc(S(=O)(=O)N2CCCCCC2)cc1` gave EP2 mod inactive and EP2 antag 94.5.
`Cc1cc(-c2ccc(Cl)cc2)c(C#N)c(N)n1` gave S1P4 antag inactive, S1P4 agonist inactive, EP2 mod inactive and EP2 antag 50.6.
Screening Cn1cc(CN2CCc3ccccc3C2)c2ccccc21 returned S1P4 antag inactive, S1P4 agonist inactive, EP2 mod inactive, Insulin prom inh 81 and EP2 antag inactive.
`Cc1cccc(NC(=S)N=Nc2c(O)n(CN3CCOCC3)c3ccccc23)c1C` gave S1P3 antag inactive, S1P4 antag inactive, S1P4 agonist inactive, EP2 mod inactive, Insulin prom inh 78 and EP2 antag inactive.
Screening COc1cc(/C=C2/C(=O)NN(c3cccc(C)c3)C2=O)ccc1OC(=O)c1ccco1 returned S1P3 antag inactive, S1P4 antag inactive, S1P4 agonist inactive, EP2 mod inactive and EP2 antag 41.
c1ccc(-c2cc(-c3ccccc3)n3ncnc3n2)cc1 was read as S1P3 antag inactive, S1P4 antag inactive, S1P4 agonist inactive, EP2 mod inactive, Insulin prom inh 69 and EP2 antag inactive.
`Cc1cc2cc3c(cc2nc1SCC(=O)N1CCCC1)CCC3` gave EP2 mod inactive and EP2 antag inactive.
Clc1ccc2c(c1)C(N1CCNCC1)Cc1ccccc1S2 (stereo unspecified) was read as S1P4 antag inactive, S1P4 agonist inactive, EP2 mod inactive and Insulin prom inh inactive.
Screening Nc1nnc(-c2ccncc2)s1 returned S1P3 antag inactive, S1P4 antag inactive, S1P4 agonist inactive, EP2 mod inactive, Insulin prom inh inactive and EP2 antag inactive.
Screening Cc1ccc2oc(=O)n(CC(=O)NCCCN3CC(C)CC(C)C3)c2c1 (stereo unspecified) returned EP2 mod inactive and EP2 antag inactive.
For O=C(Nc1nnc(-c2ccccc2Cl)o1)c1nc2ccccc2s1 the results were S1P4 antag inactive, S1P4 agonist inactive, EP2 mod inactive and EP2 antag 90.8.
CCOC(=O)c1cnc(SCC(=O)OC)nc1N was read as S1P3 antag inactive, S1P4 antag inactive, S1P4 agonist inactive, EP2 mod inactive, Insulin prom inh inactive and EP2 antag inactive.
For c1coc(CNc2ncnc3sc4c(c23)CCCC4)c1 the results were EP2 mod inactive and EP2 antag inactive.

Bioassay records (PubChem)
